The source of these data is PubChem BioAssay (NCATS).

Test [1] concerns the target Cellular tumor antigen p53 (Homo sapiens) (UniProt P04637). Kind of test: Primary qHTS for small molecule compounds that upregulate eGFP-tagged delta133p53alpha (in N-terminal) cells. (AID 2060322). Also: nearly all actives have a fitted effect of over 75% in size. Also: potency is read from the fitted curve at half-maximal effect.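 As to activation: cells pre-induced with doxycycline then dosed without doxycycline; series mostly up to about 56 µM; 0% = DMSO vehicle and 100% = reference activator.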 Conditions: NCI-H358 eGFP-delta133p53alpha fluorescence, 24 h; activation: active compounds read high. In short, it runs like this: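 NCI-H358 cells pre-induced 24 h with 10 ng/ml doxycycline for eGFP-delta133p53alpha, plated dox-free and exposed 24 h at 37C to titrated compounds. Fixed, Hoechst-stained; gated GFP peak intensity by laser scanning cytometry, normalized to DMSO (0%) and 57.5 uM 5-azacytidine (100%).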
A general note: Quantitative high-throughput screening tests each substance at several concentrations.

Test [2] concerns the target Aldehyde dehydrogenase, mitochondrial (Homo sapiens) (UniProt P05091). Kind of test: qHTS for Inhibitors of the Aldehyde Dehydrogenase Family (ALDH2) Primary screen (AID 2061308).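 Also: plate controls were vehicle for no effect and reference inhibitor for full effect; nearly all actives have a fitted effect of over 55% in size.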
Test [3] has as its target Retinaldehyde dehydrogenase 3 (Homo sapiens) (UniProt P47895). Kind of test: qHTS for Inhibitors of the Aldehyde Dehydrogenase Family (ALDH1A3) Validation screen (AID 2061312). Also: % is scaled to controls: 0 for no effect and ±100 for the full control effect; nearly all actives have a fitted effect of over 45% in size.
Test [4] shares this target. In words: qHTS for Inhibitors of the Aldehyde Dehydrogenase Family (ALDH1A3) Primary screen (AID 2061315).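 Also: plate controls were DMSO vehicle for no effect and reference inhibitor for full effect.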
Test [5] is described as follows: BET inhibitor-based combinations targeting novel dependencies in MECOM-rearranged (r) AML: MV-4-11 cell line (AID 2202233). Also: potency is read from the fitted curve at half-maximal effect; nearly all actives have a fitted effect of over 45% in size. In short, it runs like this:
(§1)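 First, 500 cells per well were seeded; next, drugs were pinned as 11-point doses; then plates sat 48 hr in the incubator; finally CellTiter-Glo was added and luminescence read, with AUC and Z-AUC computed.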

Test [6] in a line: BET inhibitor-based combinations targeting novel dependencies in MECOM-rearranged (r) AML: UCSD-AML1 cell line (AID 2202235). Also: nearly all actives have a fitted effect of over 40% in size. Also: potency is read from the fitted curve at half-maximal effect. In short, it runs like this:
as §1

Test [7] in a line: BET inhibitor-based combinations targeting novel dependencies in MECOM-rearranged (r) AML: AML-191 cell line (AID 2202236; also: potency is read from the fitted curve at half-maximal effect; nearly all actives have a fitted effect of over 35% in size). In short, it runs like this:
(§2)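 Each compound was tested at eleven concentrations on cells seeded at 500/well. After two days' incubation, ATP-based luminescence reported viability; responses relative to DMSO and blank wells yielded AUC and cell-line-centred Z-AUC.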

Test [8] in a line: BET inhibitor-based combinations targeting novel dependencies in MECOM-rearranged (r) AML: AML-194 cell line (AID 2202237; also: potency is read from the fitted curve at half-maximal effect; nearly all actives have a fitted effect of over 40% in size). In short, it runs like this: as §2
A short description of test [9]: BET inhibitor-based combinations targeting novel dependencies in MECOM-rearranged (r) AML: SET-2 cell line (AID 2202231). Also: potency is read from the fitted curve at half-maximal effect; nearly all actives have a fitted effect of over 35% in size. Conditions: SET-2 AML cells viability, CellTiter-Glo luminescence, 48 h; viability: active compounds read low, concentration not given here. In short, it runs like this:
as §2

Inconclusive results are not listed. Unmarked numbers belong to inactive results. Calls of active or inactive are those of the source. Calls follow the shape of the dose curve; as a rule, active = well fitted curve in the direction sought with a large enough effect; inconclusive = small, poorly fitted or top-dose-only effect, or another doubt; inactive = no such curve, though single readings can be large; an effect the other way counts as inactive or inconclusive.

Cellular tumor antigen p53 (Homo sapiens), sequence (P04637 whole entry, looked up): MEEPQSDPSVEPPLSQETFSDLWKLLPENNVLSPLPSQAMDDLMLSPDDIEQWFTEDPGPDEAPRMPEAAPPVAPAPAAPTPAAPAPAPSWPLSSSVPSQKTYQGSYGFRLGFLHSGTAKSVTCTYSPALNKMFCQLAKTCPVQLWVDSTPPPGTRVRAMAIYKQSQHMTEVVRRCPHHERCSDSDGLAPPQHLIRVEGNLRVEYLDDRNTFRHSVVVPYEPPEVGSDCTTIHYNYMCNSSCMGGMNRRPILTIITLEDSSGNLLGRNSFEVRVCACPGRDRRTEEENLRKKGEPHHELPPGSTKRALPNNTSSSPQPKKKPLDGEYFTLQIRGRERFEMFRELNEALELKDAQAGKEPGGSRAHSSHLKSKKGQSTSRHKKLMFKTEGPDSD

Regarding `N#Cc1ccc([C@H]2CCCC[C@H]2O)cc1C(F)(F)F`, the activation in [1] was 11%. In addition, the Potency entry in test [2], in [3] and in test [4] was “inactive” in each case.
Take `CC(N)Cc1c[nH]c2ccccc12` (stereo not drawn): in test [1], the activation was 12.4%. Besides, the Potency result in [2], in test [3] and in [4] was “inactive” in each case.
With `CN(C(=O)Cc1ccccc1)C(CN1CCCC1)c1ccccc1` (stereo not drawn), the activation in [1] is -0.477%. Further, the Potency result in test [2], in test [3] and in test [4] was “inactive” throughout.
Turning to `CN=C(NS(=O)(=O)c1ccc(Cl)cc1)N1C[C@H](c2ccccc2)C(c2ccc(Cl)cc2)=N1`, the activation in test [1] is 1.91%. Besides, the Potency entry in test [2], in test [3] and in test [4] was “inactive” each time.
As for `CC1(C)C(=O)N(c2ccc(C#N)c(C(F)(F)F)c2)C(=O)N1CCCCO`, the activation in test [1] is -17.7%. Moreover, the Potency entry in [2], in test [3] and in test [4] was “inactive” in each case.
As for `CN1C(=O)CN=C(c2ccccc2Cl)c2cc(Cl)ccc21`, in test [1], the activation is -10%. For the same compound, the Potency result in [2], in test [3] and in test [4] was “inactive” in each case.
On to `N#Cc1cn([C@@H]2O[C@H](CO)[C@H](O)[C@@H]2O)c2ncnc(N)c12`, for which the Potency in test [1] is 0.0757 µM (active). For the same compound, the Potency entry in test [2], in test [3] and in test [4] was “inactive” in each case.
Consider `CC1=C[C@H]2O[C@@H]3C[C@H]4OC(=O)/C=C/C=C/C(=O)OCC/C(C)=C/C(=O)OC[C@@]2(CC1)[C@]4(C)[C@]31CO1`, for which the Potency in [1] was 0.0165 µM (active). In addition, the Potency entry in [2] and in test [4] was “inactive” each time.
As to `COc1cccc(NCC(F)Cn2c3ccc(Br)cc3c3cc(Br)ccc32)c1` (stereo not drawn), in test [1], the activation was 8.11%. The Potency entry in [2], in [3] and in [4] was “inactive” in each case.
Consider `C[C@@H]1CN(Cc2ccc(F)cc2)CCN1C(=O)COc1ccc(Cl)cc1NC(N)=O`, for which the activation in [1] is 1.91%. The Potency entry in test [2], in test [3], in [4] and in test [6] was “inactive” each time. The values for the Potency in test [5], in [7] and in test [8] were 14.8 µM (active), 7.42 µM (active) and 18.6 µM (active), respectively.
As to `C[C@@]1(CO)[C@H](O)CC[C@@]2(C)[C@H]1CC[C@H]1C[C@@H]3C[C@@]12CC[C@]3(O)CO`, in test [1], the activation was -3.82%. Also, the Potency entry in [2] and in test [4] was “inactive” throughout.
On to `Cc1sc2c(c1C)C(c1ccc(Cl)cc1)=NC(CC(=O)Nc1ccc(O)cc1)c1nnc(C)n1-2` (stereo not drawn), for which, in [1], the activation is -21.2%. Also, the Potency result in test [2], in [3] and in test [4] was “inactive” throughout. The Potency in test [9] is 1.32 µM (active); in [5], 0.296 µM (active); in test [6] it was 0.742 µM (active).
